Source: the supplement of paper PMC8728848
About 410 targets per protein were measured; listed, in parts, are those with the strongest signals and a random draw of the rest.

Assays:
Experiment in all cases: glycan array binding signal (z-score within array); higher = stronger binding
Conditions in all cases: glycan notation: IUPAC condensed, linker removed
Fuc(a1-2)Gal(b1-3)GalNAc = biological target: Fuc(a1-2)Gal(b1-3)GalNAc
Summary of the method: (§1)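 Glycan array binding is given as a within-array Z-score, which can be read as non-binding when negative. The arrays, 3228 of them, came from the Consortium for Functional Glycomics database and were retained only where the protein sequence was available. Z-scores were averaged across arrays of the same protein sequence at different concentrations or buffers and across linkers.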

[1] = biological target: Fuc(a1-2)Gal(b1-3)GalNAc(b1-3)Gal
Summary of the method: as §1

[2] = biological target: Fuc(a1-2)Gal(b1-3)GlcNAc(b1-3)[Neu5Ac(a2-6)Gal(b1-4)GlcNAc(b1-6)]Gal(b1-4)Glc
Summary of the method: as §1

[3] = biological target: Fuc(a1-2)Gal(b1-3)[Fuc(a1-4)]GlcNAc(b1-2)Man(a1-3)[Fuc(a1-2)Gal(b1-3)[Fuc(a1-4)]GlcNAc(b1-2)Man(a1-3)]Man(b1-4)GlcNAc(b1-4)GlcNAc
Summary of the method: as §1

[4] = biological target: Fuc(a1-2)Gal(b1-4)GlcNAc(b1-2)Man(a1-3)[Fuc(a1-2)Gal(b1-4)GlcNAc(b1-2)Man(a1-6)]Man(b1-4)GlcNAc(b1-4)GlcNAc
Summary of the method: as §1

[5] = biological target: Fuc(a1-2)Gal(b1-4)[Fuc(a1-3)]GlcNAc(b1-3)[Neu5Ac(a2-6)Gal(b1-4)GlcNAc(b1-6)]Gal(b1-4)Glc
Summary of the method: as §1

[6] = biological target: Fuc(a1-2)[Gal(a1-3)]Gal(b1-3)GlcNAc(b1-6)GalNAc
Summary of the method: as §1

[7] = biological target: Fuc(a1-2)[Gal(a1-3)]Gal(b1-4)GlcNAc(b1-2)Man
Summary of the method: as §1

[8] = biological target: Fuc(a1-2)[Gal(a1-3)]Gal(b1-4)GlcNAc(b1-6)GalNAc
Summary of the method: as §1

[9] = biological target: Fuc(a1-2)[GalNAc(a1-3)]Gal(b1-3)GlcNAc(b1-2)Man(a1-3)[Fuc(a1-2)[GalNAc(a1-3)]Gal(b1-3)GlcNAc(b1-2)Man(a1-6)]Man(b1-4)GlcNAc(b1-4)[Fuc(a1-6)]GlcNAc
Summary of the method: as §1

[10] = biological target: Fuc(a1-2)[GalNAc(a1-3)]Gal(b1-4)GlcNAc
Summary of the method: as §1

[11] = biological target: Fuc(a1-2)[GalNAc(a1-3)]Gal(b1-4)GlcNAc(b1-2)Man
Summary of the method: as §1

[12] = biological target: Fuc(a1-2)[GalNAc(a1-3)]Gal(b1-4)GlcNAc(b1-2)Man(a1-3)[Fuc(a1-2)[GalNAc(a1-3)]Gal(b1-4)GlcNAc(b1-2)Man(a1-6)]Man(b1-4)GlcNAc(b1-4)GlcNAc
Summary of the method: as §1

[13] = biological target: Fuc(a1-2)[GalNAc(a1-3)]Gal(b1-4)GlcNAc(b1-3)GalNAc
Summary of the method: as §1

[14] = biological target: Fuc(a1-3)[Gal(b1-4)]GlcNAc(b1-2)Man(a1-3)[Fuc(a1-3)[Gal(b1-4)]GlcNAc(b1-2)Man(a1-6)]Man(b1-4)GlcNAc(b1-4)[Fuc(a1-6)]GlcNAc
Summary of the method: as §1

[15] = biological target: Fuc(a1-3)[Gal3S(b1-4)]GlcNAc6S
Summary of the method: as §1

[16] = biological target: Gal(a1-3)Gal(b1-3)GlcNAc(b1-2)Man(a1-3)[Gal(a1-3)Gal(b1-3)GlcNAc(b1-2)Man(a1-6)]Man(b1-4)GlcNAc(b1-4)GlcNAc
Summary of the method: as §1

[17] = biological target: Gal(a1-3)Gal(b1-4)GlcNAc(b1-2)Man(a1-3)[Gal(a1-3)Gal(b1-4)GlcNAc(b1-2)Man(a1-6)]Man(b1-4)GlcNAc(b1-4)GlcNAc
Summary of the method: as §1

[18] = biological target: Gal(a1-4)Gal(b1-4)GlcNAc(b1-2)Man(a1-3)[Gal(a1-4)Gal(b1-4)GlcNAc(b1-2)Man(a1-6)]Man(b1-4)GlcNAc(b1-4)GlcNAc
Summary of the method: as §1

Gal(b1-2)Gal = biological target: Gal(b1-2)Gal
Summary of the method: as §1

[19] = biological target: Gal(b1-3)GlcNAc(b1-2)Man(a1-3)[Gal(b1-3)GlcNAc(b1-2)Man(a1-6)]Man(b1-4)GlcNAc(b1-4)[Fuc(a1-6)]GlcNAc
Summary of the method: as §1

[20] = biological target: Gal(b1-3)GlcNAc(b1-3)Gal(b1-4)GlcNAc(b1-3)Gal(b1-4)GlcNAc(b1-2)[Gal(b1-3)GlcNAc(b1-3)Gal(b1-4)GlcNAc(b1-3)Gal(b1-4)GlcNAc(b1-6)]Man(a1-6)[Gal(b1-3)GlcNAc(b1-3)Gal(b1-4)GlcNAc(b1-3)Gal(b1-4)GlcNAc(b1-2)Man(a1-3)]Man(b1-4)GlcNAc(b1-4)[Fuc(a1-6)]GlcNAc
Summary of the method: as §1

[21] = biological target: Gal(b1-3)[Fuc(a1-4)]GlcNAc(b1-2)Man
Summary of the method: as §1

[22] = biological target: Gal(b1-3)[Neu5Ac(b2-6)]GalNAc
Summary of the method: as §1

Gal(b1-4)Gal = biological target: Gal(b1-4)Gal
Summary of the method: as §1

[23] = biological target: Gal(b1-4)GlcNAc(b1-2)Man(a1-6)[Man(a1-3)]Man(b1-4)GlcNAc(b1-4)GlcNAc
Summary of the method: as §1

[24] = biological target: Gal(b1-4)GlcNAc(b1-2)[Gal(b1-4)GlcNAc(b1-4)]Man(a1-3)[Gal(b1-4)GlcNAc(b1-2)Man(a1-6)]Man(b1-4)GlcNAc(b1-4)GlcNAc
Summary of the method: as §1

B1: PX14343H-pdi-506-26-506 (Parabacteroides distasonis) (protein)
chain: QPTGTMTTDSKLTSKESALALTNSAYLKNTVFNKMTPGWGCNTILLLEYMTGKATSENSQSNYKDFQDLLVSDRSLYIEDWWQDCYAGIANCNLALQKLGEFENLDASLVNGYMAEVKFMRALYYFYLVRIFGDVPKITTVQSELGELQVSRAPVKEIYDEIIIPDLLEAEQSDLAFSDHTGRVSMGAVKALLADVYLTYAGYPLQGGKSYYAESAKRSLEVIKSNEYTLFTDYESLRLPSQNNKGEFIYQVQFSLNKRHNESVRIFLPSRSGISAYDLEYGSLIPTKEFVESFEKGDKRTEEKQYFFTNYKGHPSKFSPGAAELEFMDLNGYYIYKFFDQVAVDNTAKSDLNWSVYRYTDVLLMYAEAQVNADGTPNQQSIDIVNQIRGRAGLAPFKQTNASAFLEEVWDQRYFDLCYENKMWFDMLRTRKIRDDKSGEYVDFIGYKTNWGKVYTETQLLFPIPLSERQANPNLTQNQGY
glycan array binding signal (z-score) (Fuc(a1-2)Gal(b1-3)GalNAc): -0.509
glycan array binding signal (z-score) [1]: -0.373
glycan array binding signal (z-score) [2]: -0.402
glycan array binding signal (z-score) [3]: -0.174
glycan array binding signal (z-score) [4]: 3.11
glycan array binding signal (z-score) [5]: -0.392
glycan array binding signal (z-score) [6]: -0.255
glycan array binding signal (z-score) [7]: -0.394
glycan array binding signal (z-score) [8]: -0.381
glycan array binding signal (z-score) [9]: -0.391
glycan array binding signal (z-score) [10]: -0.526
glycan array binding signal (z-score) [11]: -0.523
glycan array binding signal (z-score) [12]: 4.7
glycan array binding signal (z-score) [13]: -0.4
glycan array binding signal (z-score) [14]: 2.77
glycan array binding signal (z-score) [15]: -0.299
glycan array binding signal (z-score) [16]: 3.96
glycan array binding signal (z-score) [17]: 6.89
glycan array binding signal (z-score) [18]: 0.705
glycan array binding signal (z-score) (Gal(b1-2)Gal): -0.367
glycan array binding signal (z-score) [19]: 0.737
glycan array binding signal (z-score) [20]: 3.2
glycan array binding signal (z-score) [21]: -0.12
glycan array binding signal (z-score) [22]: -0.512
glycan array binding signal (z-score) (Gal(b1-4)Gal): 1.08
glycan array binding signal (z-score) [23]: 5.33
glycan array binding signal (z-score) [24]: 0.486
